Screen size: about 5,500 compounds; about 2,000 (36%) were called active. Roughly 18% stayed inconclusive and do not appear here. No stated cut-off is given here; in the data, active means normalized growth mostly below about 0.91 (no sharp cut-off); inconclusive means no clear call, values can overlap the other calls; inactive means mostly above about 0.92. Some of the results follow.
Assay: chemical genetic growth profiling, strain panel (AID 1159580);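 further: tested at 20 µM; growth read once vehicle control cultures reached saturation at 30 °C; 1 = growth at the plate median or of vehicle wells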
Details: S. cerevisiae deletion strains, growth OD
[1] = locus YDL101C, strain DUN1, stronger effect = lower value
[2] = locus YHR030C, strain SLT2, stronger effect = lower value

Measured: normalized growth

COc1ccccc1N1CC(C)(C)C(=O)N(C(=O)c2c(F)cccc2Cl)C1=S
inactive: locus YAL013W, strain DEP1, stronger effect = lower value 1.02 | locus YBR229C, strain ROT2, stronger effect = lower value 1.02 | locus YCL061C, strain MRC1, stronger effect = lower value 1.02 | [1] 1.03 | locus YDR150W, strain NUM1, stronger effect = lower value 0.933 | locus YEL061C, strain CIN8, stronger effect = lower value 0.985 | locus YGR078C, strain PAC10, stronger effect = lower value 1.02 | [2] 1.01 | locus YHR087W, strain rtc3, stronger effect = lower value 0.986 | locus YJL187C, strain SWE1, stronger effect = lower value 1.02 | locus YJR043C, strain POL32, stronger effect = lower value 1.03 | locus YJR075W, strain HOC1, stronger effect = lower value 1 | locus YKL190W, strain CNB1, stronger effect = lower value 1 | locus YLR039C, strain RIC1, stronger effect = lower value 0.862 | locus YLR058C, strain SHM2 (second series), stronger effect = lower value 0.995 | locus YLR085C, strain ARP6, stronger effect = lower value 0.984 | locus YLR262C, strain YPT6, stronger effect = lower value 0.86 | locus YML094W, strain GIM5, stronger effect = lower value 1 | locus YMR219W, strain ESC1, stronger effect = lower value 1.02 | locus YMR263W, strain SAP30, stronger effect = lower value 0.954 | locus YNL128W, strain TEP1, stronger effect = lower value 1.02 | locus YNL153C, strain GIM3, stronger effect = lower value 1 | locus YNL298W, strain CLA4 (second series), stronger effect = lower value 1.01 | locus YNL322C, strain KRE1, stronger effect = lower value 1.01 | locus YNR030W, strain Alg12, stronger effect = lower value 1 | locus YPL055C, strain LGE1, stronger effect = lower value 0.899 | locus YPL241C, strain CIN2, stronger effect = lower value 1.01 | locus YPR135W, strain CTF4, stronger effect = lower value 0.985

O=C(Nc1cc(Cl)cc(Cl)c1)c1cc(Cl)ccc1O
active: locus YDR052C, strain DBF4, stronger effect = lower value 0.91 | locus YGR092W, strain DBF2, stronger effect = lower value 0.321 | [2] 0.799 | locus YHR205W, strain SCH9, stronger effect = lower value 0.504 | locus YJL157C, strain FAR1, stronger effect = lower value 0.648 | locus YKL048C, strain ELM1, stronger effect = lower value 0.802 | locus YLR113W, strain HOG1, stronger effect = lower value 0.844 | locus YLR403W, strain SFP1, stronger effect = lower value 0.642 | locus YNL020C, strain ARK1, stronger effect = lower value 0.68 | locus YNL307C, strain MCK1 (second series), stronger effect = lower value 0.615 | locus YPL256C, strain CLN2, stronger effect = lower value 0.836
inactive: locus YAR019C, strain CDC15, stronger effect = lower value 0.93 | locus YBL105C, strain PKC1, stronger effect = lower value 0.94 | locus YBR135W, strain CKS1, stronger effect = lower value 0.922 | locus YBR136W, strain MEC1, stronger effect = lower value 0.943 | locus YBR160W, strain CDC28, stronger effect = lower value 0.934 | locus YDL017W, strain CDC7, stronger effect = lower value 0.936 | locus YDL028C, strain MPS1, stronger effect = lower value 0.94 | [1] 0.981 | locus YDL108W, strain KIN28, stronger effect = lower value 0.924 | locus YDL132W, strain cdc53, stronger effect = lower value 0.917 | locus YDL214C, strain PRR2, stronger effect = lower value 0.785 | locus YDR054C, strain cdc34, stronger effect = lower value 0.921 | locus YDR226W, strain ADK1, stronger effect = lower value 0.973 | locus YDR477W, strain SNF1, stronger effect = lower value 0.838 | locus YER123W, strain YCK3, stronger effect = lower value 0.75 | locus YER133W, strain GLC7, stronger effect = lower value 0.74 | locus YFL009W, strain cdc4, stronger effect = lower value 0.924 | locus YFL029C, strain CAK1, stronger effect = lower value 0.923 | locus YFR003C, strain YPI1, stronger effect = lower value 0.935 | locus YFR019W, strain FAB1, stronger effect = lower value 0.83 | locus YFR028C, strain CDC14, stronger effect = lower value 0.928 | locus YGR040W, strain KSS1, stronger effect = lower value 0.836 | locus YGR052W, strain FMP48, stronger effect = lower value 0.785 | locus YHR079C, strain IRE1, stronger effect = lower value 0.584 | locus YHR082C, strain KSP1, stronger effect = lower value 0.853 | locus YIL147C, strain SLN1, stronger effect = lower value 0.94 | locus YJL095W, strain BCK1, stronger effect = lower value 0.751 | locus YJL128C, strain PBS2, stronger effect = lower value 0.917 | locus YJR016C, strain ILV3, stronger effect = lower value 0.924 | locus YJR066W, strain TOR1 (second series), stronger effect = lower value 0.668 | locus YJR066W, strain TOR1, stronger effect = lower value 0.705 | locus YKL067W, strain YNK1, stronger effect = lower value 0.759 | locus YKL101W, strain HSL1, stronger effect = lower value 0.827 | locus YKL193C, strain SDS22, stronger effect = lower value 0.93 | locus YKL203C, strain TOR2, stronger effect = lower value 0.818 | locus YLR133W, strain CKI1, stronger effect = lower value 0.779 | locus YML070W, strain DAK1, stronger effect = lower value 0.805 | locus YMR001C, strain CDC5, stronger effect = lower value 0.93 | locus YMR205C, strain PFK2 (second series), stronger effect = lower value 0.784 | locus YMR277W, strain FCP1, stronger effect = lower value 0.927 | locus YNL006W, strain LST8, stronger effect = lower value 0.923 | locus YNL161W, strain CBK1, stronger effect = lower value 0.936 | locus YNL183C, strain NPR1, stronger effect = lower value 0.899 | locus YNL207W, strain RIO2, stronger effect = lower value 0.939 | locus YNL222W, strain SSU72, stronger effect = lower value 0.924 | locus YOL078W, strain AVO1, stronger effect = lower value 0.925 | locus YOL136C, strain PFK27, stronger effect = lower value 0.797 | locus YOR061W, strain CKA2, stronger effect = lower value 0.693 | locus YOR119C, strain RIO1, stronger effect = lower value 0.858 | locus YOR231W, strain MKK1, stronger effect = lower value 0.843 | locus YOR329C, strain SCD5, stronger effect = lower value 0.939 | locus YPL031C, strain PHO85, stronger effect = lower value 0.823 | locus YPL153C, strain RAD53, stronger effect = lower value 0.801 | locus YPL204W, strain HRR25, stronger effect = lower value 0.722 | locus YPL209C, strain IPL1, stronger effect = lower value 0.925 | locus YPR025C, strain CCL1, stronger effect = lower value 0.936 | locus YPR106W, strain ISR1, stronger effect = lower value 0.956 | locus YPR111W, strain DBF20, stronger effect = lower value 0.95 | strain NNK1, stronger effect = lower value 0.965 | strain TSCII, stronger effect = lower value 0.938
